The campaign covered roughly 290,000 compounds. About 670 (0.23%) were called active.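 How the source made its calls: active means inhibition above a per-plate limit of that plate's mean compound inhibition plus 3 SD (cut at about 60% in these data); inactive means the rest.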 This excerpt belongs to a sample that is enriched for actives.

Results on 45 molecules are retold here after PubChem BioAssay AID1700 (The Scripps Research Institute Molecular Screening Center, 2009).

The test in a line: suppression of KLF5 promoter-driven luciferase – DLD-1 cells, luminescence, primary screen (AID 1700).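 Further: 0% = DMSO wells and 100% = LY294002 at 200 µM; higher means less KLF5 promoter-driven luciferase light.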 Conditions: DLD-1 KLF5 promoter-luciferase reporter, at 5 µM, stronger effect = higher value. On the technique in general: In a reporter assay the amount or activity of a reporter protein is the signal.
As for `O=C1CCC(C(=O)N2CCN(c3ccccc3Cl)CC2)CN1CC1CCCCC1` (stereo not given), the inhibition was -15.8% (inactive).
Then `CCOC(=O)c1cnc(-n2nc(C)cc2C)nc1Nc1cccc(C(C)=O)c1`, with -11.5% (inactive).
Then `COc1ccc(NC(=O)CCCN2C(=O)C(c3ccccc3)Oc3cccnc32)cc1` (stereo not given), with -1.26% (inactive); and `COc1ccc(CS(=O)/C(Cl)=C(/Cl)C(=O)Nc2ccc(OC)nc2)cc1` (stereo not given), with 100% (active).
Then `CN(NC(=O)c1ccccc1)c1nc2ccccc2nc1C(F)(F)F`, with -18.5% (inactive); and `COc1ccc(-c2cc(=O)oc3cc(OCC(=O)N(C)C4CCS(=O)(=O)C4)ccc23)cc1` (stereo not given), with -4.99% (inactive); and `Cc1ccc(-c2cn3cc([N+](=O)[O-])ccc3n2)cc1`, with -2.85% (inactive).
On to `CCOC(=O)c1sc(NC(=O)c2sc(C)nc2C)nc1C`, for which the inhibition is 79% (active).
Then `CC(=O)c1ccc(Oc2cc(C)nc(-n3nc(C)cc3C)n2)cc1`, with 61.9% (active); and `Cc1cc(N/N=C\c2ccc(Br)cc2)nc(-n2nc(C)cc2C)n1`, with 3.64% (inactive); and `O=c1c2ccccc2nc2n1C1(CCCCC1)Cc1ccccc1-2`, with -22.6% (inactive).
Then `NC(=O)CN1CCCC1c1ccc2c(c1)OCCO2` (stereo not given), with -21.8% (inactive).
Then `Cc1ccc(CNC(=O)C2CCN(S(=O)(=O)c3ccc4nc5c(c(C(=O)O)c4c3)CC(C)CC5)CC2)cc1` (stereo not given), with -5.44% (inactive); and `COc1ccc(Nc2cc(Cl)ccc2C(=O)O)cn1`, with -11.6% (inactive); and `Cc1ccc(C(=O)NC23CC4CC(CC(C4)C2)C3)c(Cl)c1`, with -45.4% (inactive).
For `N#CCSc1nc(-c2ccccc2)nc2ccc(F)cc12`, the inhibition was -32.8% (inactive).
Then `COc1ccc(N2CCN(S(=O)(=O)CCNC(=O)C34CC5CC(CC(C5)C3)C4)CC2)cc1`, with -7.42% (inactive); and `CCCCNC(=O)c1cn(CC)c2cc(N3CCN(C(=O)c4ccco4)CC3)c(F)cc2c1=O`, with -2.76% (inactive); and `Nc1nc(SCC(=O)Nc2cc(C(F)(F)F)ccc2Cl)[nH]c(=O)c1NC(=O)c1ccco1`, with -9.6% (inactive).
For `CC1CCCN(CC(=O)Nc2cc(Cl)ccc2Oc2ccccc2)C1` (stereo not given), the inhibition was -4.36% (inactive).
On to `CCOC(=O)N1CCN(S(=O)(=O)c2ccc(-n3cnnn3)cc2)CC1`, for which the inhibition was -18.3% (inactive).
Then `C=CCn1c(=O)c(C(=O)NCc2ccc3c(c2)OCO3)c(O)c2ccccc21`, with -23.1% (inactive); and `CCC(=O)Nc1ccc2nn(-c3ccc(F)cc3)nc2c1`, with -97% (inactive); and `COc1ccc(C(C)NC(=O)C23CC4CC(CC(C4)C2)C3)cc1` (stereo not given), with 13.8% (inactive).
Then `O=C(Nc1cccc(Cl)c1)c1cc(S(=O)(=O)N2CCCCC2)c[nH]1`, with -39.1% (inactive); and `COc1ccccc1/C=N/N1CCN(Cc2ccccc2Cl)CC1`, with -27% (inactive); and `Cn1cc(CCC(=O)NC2CC2)c2ccccc21`, with -37% (inactive).
Then `O=C(CCNC(=O)C1CCN(S(=O)(=O)c2ccccc2)CC1)NC1CC1`, with -34.7% (inactive).
Consider `CCOC(=O)c1ccc(NC(=O)Cc2cccs2)cc1`, for which the inhibition is -60.6% (inactive).
Then `CCOc1ccc(S(=O)(=O)Nc2ccc(OC)nc2)cc1`, with -32.8% (inactive); and `CS(=O)(=O)c1ccc2nnn(OCC(=O)Nc3cccc(C#N)c3)c2c1`, with -3.59% (inactive); and `COc1ccccc1N1CCC(N2CCN(CC(C)(C)C)C(CCO)C2)CC1` (stereo not given), with -23.1% (inactive).
Then `Cc1ccc(CN(CC(=O)NCC2CCCO2)S(=O)(=O)c2ccc(C)cc2)cc1` (stereo not given), with -11% (inactive); and `C=CCn1c(SCc2ccc(C(=O)NCCO)cc2)nc2ccccc2c1=O`, with -13.8% (inactive); and `O=C(N/C(=C\c1ccc(O)cc1)C(=O)N1CCCCC1)c1ccccc1`, with -7.29% (inactive).
Then `CCc1ccc(/C=N/NC(=O)c2nnn(-c3nonc3N)c2CN2CCc3ccccc32)cc1`, with 9.12% (inactive).
`Cc1ccc(-c2cc(=O)c3ccc(F)cc3[nH]2)cc1`: the inhibition was 9.96% (inactive).
In the case of `CCn1c(SCC(=O)Nc2nccs2)nnc1-c1ccco1`, the inhibition was -15.7% (inactive).
Turning to `COc1ccc(/C=C(\C#N)c2c[nH]c3ccccc23)cc1`, the inhibition is 62.4% (active).
In the case of `Cc1cccc(NC(=O)C2CCN(C(=O)NC3CCCCC3)CC2)c1`, the inhibition is -12.5% (inactive).
Then `Cc1nnc(N/N=C/c2ccccn2)[nH]c1=O`, with 2.56% (inactive); and `COc1ccccc1C(=O)NC(=S)NC12CC3CC(CC(C3)C1)C2`, with -5.49% (inactive); and `COc1cc(/C=N/Nc2nn3cnnc3c3ccccc23)cc(OC)c1OC`, with -22.6% (inactive).
Then `Cc1ccc(NC(=S)Nc2ncccc2C)c(C)c1`, with 79.6% (active); and `NS(=O)(=O)c1ccc(CCNS(=O)(=O)c2cccc3cccnc23)cc1`, with -50.1% (inactive).

As usually defined, the inhibition is the drop in the measured response relative to a control, in per cent.
